The results in this text go back to PubChem BioAssay (EPA / NIEHS).

Read-out in assay [1]: catalase (CAT), CAT (gene 847)
The experiment in a line: LTEA_HepaRG_CAT: Life Technologies and Expression Analysis (LTEA) Assay for catalase (CAT) using HepaRG (AID 2283452). The note with it: mRNA level, 48 h; actives raise or lower the signal. The method in brief: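 Expression of CAT was quantified by TaqMan qRT-PCR with ACTB/GAPDH/POLR2A normalization after 48 h chemical exposure of HepaRG. Eight-point half-log series, top 100 uM, in 0.5% DMSO; gain or loss fitted against vehicle.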

Read-out in assay [2]: flavin-containing dimethylaniline monooxygenases 3 (FMO3), FMO3 (gene 2328)
The experiment in a line: LTEA_HepaRG_FMO3: Life Technologies and Expression Analysis (LTEA) Assay for flavin-containing dimethylaniline monooxygenases 3 (FMO3) using HepaRG (AID 2283453). Conditions: mRNA level, 48 h; actives raise or lower the signal. In outline: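 FMO3 transcript quantified by TaqMan qRT-PCR against three housekeeping genes after 48 h chemical exposure of HepaRG cells. Eight-point half-log series, top 100 uM, 0.5% DMSO vehicle; phenobarbital 1mM induction control; up- or down-regulation fitted.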

Read-out in assay [3]: Cytochrome P450 (CYP1A1), CYP1A1 (gene 1543)
Put plainly: LTEA_HepaRG_CYP1A1: Life Technologies and Expression Analysis (LTEA) Assay for Cytochrome P450 (CYP1A1) using HepaRG (AID 2283454). The note with it: mRNA level, 48 h; actives raise or lower the signal. The method in brief: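 Induction of CYP1A1 mRNA in a human hepatic cell line was measured 48 h after dosing, with 1 mM phenobarbital as induction positive control and 0.5% DMSO vehicle as baseline for bidirectional curve fitting.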

Read-out in assay [4]: CFLAR gene, CFLAR (gene 8837)
The experiment in a line: LTEA_HepaRG_CFLAR: Life Technologies and Expression Analysis (LTEA) Assay for CFLAR gene using HepaRG (AID 2283455). The note with it: mRNA level, 48 h; actives raise or lower the signal. In outline: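 Transcript level by qRT-PCR (normalized to ACTB, GAPDH and POLR2A) after 48 h chemical exposure of HepaRG cells, top concentration 100 uM with half-log steps, 0.5% DMSO vehicle, duplicates; fitted bidirectionally against DMSO baseline.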

Read-out in assay [5]: Forkhead box O1 (FOXO1), FOXO1 (gene 2308)
Put plainly: LTEA_HepaRG_FOXO1: Life Technologies and Expression Analysis (LTEA) Assay for Forkhead box O1 (FOXO1) using HepaRG (AID 2283456). Conditions: mRNA level, 48 h; actives raise or lower the signal. The method in brief: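 FOXO1 transcript quantified by qRT-PCR after 48 h chemical exposure (top 100 uM, half-log steps, 0.5% DMSO) of HepaRG cells, housekeeping-normalized (ACTB/GAPDH/POLR2A). Changes fitted in both directions relative to vehicle.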

Read-out in assay [6]: growth arrest and DNA damage 45 (GADD45A), GADD45A (gene 1647)
Put plainly: LTEA_HepaRG_GADD45A: Life Technologies and Expression Analysis (LTEA) Assay for growth arrest and DNA damage 45 (GADD45A) using HepaRG (AID 2283458). Conditions: mRNA level, 48 h; actives raise or lower the signal. The method in brief: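 GADD45A expression was measured by TaqMan qRT-PCR against three housekeeping genes (ACTB, GAPDH, POLR2A) after 48 h treatment of HepaRG cells. Eight-point half-log series up to 100 uM in 0.5% DMSO, run in duplicate.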

Read-out in assay [7]: Forkhead box O3 (FOXO3), FOXO3 (gene 2309)
Put plainly: LTEA_HepaRG_FOXO3: Life Technologies and Expression Analysis (LTEA) Assay for Forkhead box O3 (FOXO3) using HepaRG (AID 2283459). The note with it: mRNA level, 48 h; actives raise or lower the signal. In outline:
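FOXO3 transcript measured by qRT-PCR (normalized to ACTB, GAPDH, POLR2A) after 48 h exposure of HepaRG cells in serum-free induction medium. Duplicates, eight half-log concentrations up to 100 uM, 0.5% DMSO; gain or loss fitted against DMSO.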

Read-out in assay [8]: ABC Transporter (ABCB1), ABCB1 (gene 5243)
Put plainly: LTEA_HepaRG_ABCB1: Life Technologies and Expression Analysis (LTEA) Assay for ABC Transporter (ABCB1) using HepaRG (AID 2283460). Conditions: mRNA level, 48 h; actives raise or lower the signal. The method in brief: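 ABCB1 transcript level measured by TaqMan qRT-PCR against three housekeeping genes after 48 h chemical exposure of differentiated HepaRG cells. Top concentration 100 uM, half-log steps, eight points, 0.5% DMSO vehicle; bidirectional fit relative to DMSO.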

Read-out in assay [9]: growth arrest and DNA damage 45 (GADD45B), GADD45B (gene 4616)
Put plainly: LTEA_HepaRG_GADD45B: Life Technologies and Expression Analysis (LTEA) Assay for growth arrest and DNA damage 45 (GADD45B) using HepaRG (AID 2283461). Conditions: mRNA level, 48 h; actives raise or lower the signal. In outline:
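Values are bidirectional concentration-response fits against 0.5% DMSO controls. Underlying data: qRT-PCR mRNA levels in human HepaRG liver cells treated 48 h in serum-free induction medium, eight concentrations topping at 100 uM.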

Assay [10] can be described thus: CEETOX_H295R_TESTO: CeeTox H295R High-throughput Steroidogenesis Assay for Testosterone (TESTO) (AID 2283457).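 As to AC50: cells exposed to chemicals for 48 h before medium collection.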 Conditions: actives raise or lower the signal. In outline:
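Testosterone synthesis is assessed in human adrenocortical H295R cells after 48 h of chemical exposure, using HPLC-MS/MS of extracted medium. Activity is fitted in both directions against DMSO control.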

Molecules are shown by their SMILES. Calls of active or inactive are those of the source. The calls were made as follows: active = hit-call score of the fitted dose curve at least 0.9, where 1 is the maximum; inactive = score below 0.9.

Take `COc1cccc(C(=O)NN(C(=O)c2cc(C)cc(C)c2)C(C)(C)C)c1C`: the call in [1], in assay [2], in assay [4], in assay [5], in assay [6] and in [7] was inactive. The outcome in assay [9] was inactive. The concentration at half-maximal activity (AC50) – broadly, the midpoint of the concentration-response curve, whichever way the signal moves – is 50 µM (active) in assay [3] and 4.33 µM (active) in assay [8].
Consider `CCOC(=O)CC(SP(=O)(OC)OC)C(=O)OCC` (configuration not stated), for which the compound was called inactive in assay [1], in assay [2], in assay [4], in [5], in assay [6] and in assay [7]. The call in assay [8] and in assay [9] was inactive. In addition, the AC50 in [3] was 30.8 µM (active).
Take `CC(C)[C@H](C(=O)O[C@H](C#N)c1cccc(Oc2ccccc2)c1)c1ccc(Cl)cc1`: the compound was classed as inactive in assay [1], in [2], in assay [4], in assay [5], in [6] and in [7]. For the same compound, the result in [9] was inactive. In addition, the AC50 in assay [3] was 34.8 µM (active); in assay [8] it was 23.2 µM (active).
`CCOP(=S)(OCC)OC(Cl)C(Cl)(Cl)Cl` (configuration not stated): the call in assay [1], in assay [2], in assay [4], in assay [5], in assay [6] and in assay [7] was inactive. Further, the compound was called inactive in [8] and in [9]. Moreover, the AC50 in assay [3] is 74.3 µM (active).
As to `CCc1cnc(C2=NC(C)(C(C)C)C(=O)N2)c(C(=O)O)c1` (configuration not stated), the call in assay [1], in assay [2], in assay [3], in assay [4], in assay [5] and in [6] was inactive. Besides, the outcome in assay [7], in assay [8] and in assay [9] was inactive.
As for `CON=C(C(=O)OC)c1ccccc1CON=C(C)c1cccc(C(F)(F)F)c1`, the compound was classed as inactive in [1], in [2], in assay [4], in assay [5], in [6] and in [7]. Further, the outcome in assay [8] and in assay [9] was inactive. Further, the half-maximal activity concentration (AC50) in [3] was 50 µM (active).
`N#CSCSC#N`: the AC50 in [1] is 74.9 µM (active); in assay [2] it was 83.2 µM (active); in [3] it was 50 µM (active); in assay [4], 75.2 µM (active); in [5] it was 80.6 µM (active); in [7], 84.9 µM (active). Further, in assay [9], the AC50 was 50 µM (active). The call in [6] and in assay [8] was inactive.
With `CCOP(=S)(OCC)Oc1ccc2c(C)c(Cl)c(=O)oc2c1`, the result in assay [1], in assay [4], in assay [5], in [6], in assay [7] and in [9] was inactive. In addition, the values for the AC50 in assay [2], in [3] and in assay [8] were 81.1 µM (active), 6.37 µM (active) and 12.9 µM (active), respectively.
For `FC(F)C(F)(F)OCC(Cn1cncn1)c1ccc(Cl)cc1Cl` (configuration not stated), the half-maximal activity concentration (AC50) in [1] was 49.8 µM (active); in assay [2] it was 35.6 µM (active); in [3], 3.17 µM (active); in assay [4], 78.4 µM (active); in [5], 75.3 µM (active); in [6], 74.2 µM (active). Besides, the result in assay [7], in assay [8] and in [9] was inactive.
As to `O=C(O)c1cc(Oc2ccc(C(F)(F)F)cc2Cl)ccc1[N+](=O)[O-]`, the call in [1], in [2], in assay [4], in assay [5] and in [7] was inactive. The AC50 in assay [3] and in [8] was 50 µM (active) each time.
As to `C#CCC1=C(C)C(OC(=O)C2C(C=C(C)C)C2(C)C)CC1=O` (configuration not stated), the result in assay [1], in [2], in assay [4], in assay [5], in [6] and in [7] was inactive. For the same compound, the call in assay [8] and in [9] was inactive. Also, the half-maximal activity concentration (AC50) in assay [3] is 49.8 µM (active).
Take `Nc1nc(N)nc(NC2CC2)n1`: the compound was classed as inactive in assay [1], in assay [2], in assay [4], in assay [5], in assay [6] and in assay [7]. Besides, the call in assay [8] and in [9] was inactive. For the same compound, the AC50 in [3] was 50 µM (active).
Regarding `CCC(CC)Nc1c([N+](=O)[O-])cc(C)c(C)c1[N+](=O)[O-]`, the call in assay [1], in assay [2], in assay [4], in [5], in assay [6] and in assay [7] was inactive. Further, the call in assay [8] and in assay [9] was inactive. For the same compound, in assay [3], the concentration at half-maximal activity (AC50) is 29.8 µM (active).
For `COc1ccc(C(=CC(=O)N2CCOCC2)c2ccc(Cl)cc2)cc1OC`, the outcome in [1], in assay [2], in [4], in assay [6], in assay [7] and in [8] was inactive. Besides, the call in assay [9] was inactive. The AC50 in assay [3] was 50 µM (active); in assay [10] it was 32.8 µM (active).
With `CCCSP(=O)(OCC)SCCC`, the result in [1], in assay [2], in assay [4], in assay [10], in assay [6] and in assay [7] was inactive. Further, the compound was classed as inactive in assay [8] and in assay [9]. For the same compound, the half-maximal activity concentration (AC50) in assay [3] is 40.8 µM (active).
`COc1cc(OC)nc(Sc2cccc(Cl)c2C(=O)O)n1`: the call in assay [1], in assay [2], in assay [3], in assay [4], in assay [6] and in assay [7] was inactive. Also, the result in assay [8] and in assay [9] was inactive.
As to `Nc1c(Cl)cc([N+](=O)[O-])cc1Cl`, the AC50 in [1] was 41.4 µM (active); in assay [2], 50 µM (active); in [3] it was 7.36 µM (active); in assay [4] it was 17.7 µM (active); in assay [6], 78.9 µM (active); in assay [7] it was 7.33 µM (active). The half-maximal activity concentration (AC50) in assay [8] was 31.1 µM (active); in [9], 11.9 µM (active).
As for `CCOP(=S)(Oc1cnc(C(C)(C)C)nc1)OC(C)C` (configuration not stated), the half-maximal activity concentration (AC50) in [1] was 5.63 µM (active); in assay [2] it was 4.99 µM (active); in [3], 35 µM (active); in [8] it was 19.4 µM (active). For the same compound, the call in assay [4], in assay [6], in assay [7] and in assay [9] was inactive.
On to `CC(Oc1cccc(Cl)c1)C(=O)O` (configuration not stated), for which the outcome in assay [1], in [2], in assay [3], in assay [4], in assay [6] and in assay [7] was inactive. Moreover, the compound was called inactive in [8] and in assay [9].
Turning to `CCCOc1nn(C(=O)NS(=O)(=O)c2ccccc2C(=O)OC)c(=O)n1C`, the result in assay [1], in assay [2], in assay [3], in assay [4], in assay [6] and in assay [7] was inactive. Further, the compound was called inactive in assay [8] and in assay [9].
For `CC(C1CC1)C(O)(Cn1cncn1)c1ccc(Cl)cc1` (configuration not stated), the call in assay [1], in assay [4], in assay [6], in [7] and in assay [9] was inactive. Besides, the half-maximal activity concentration (AC50) in assay [2] is 77.7 µM (active); in [3] it was 17 µM (active); in assay [8] it was 13.1 µM (active).
For the compound `COP(=O)(OC)OC(Br)C(Cl)(Cl)Br` (configuration not stated), the compound was called inactive in assay [1], in assay [2], in [7], in assay [8] and in assay [9]. The half-maximal activity concentration (AC50) in assay [3] was 50 µM (active).
